Compounds without any hit were thinned out: in the full panel of roughly 83,000, 20% have a hit.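 48-hour exposure, single concentration, 96-well plates; percent growth endpoint where 0 means no net growth. Active: below 10.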 Active and inactive are the calls of the source.
Assays:
Test in all cases: NCI-60 one-dose screen, 48 h (100 = growth as untreated, 0 = no growth, -100 = all killed)
Conditions in all cases: 10 µM
[1] = test system: HCT-15 colon
[2] = test system: HT29 colon
[3] = test system: SNB-75 CNS
[4] = test system: SNB-19 CNS
[5] = test system: U251 CNS
[6] = test system: PC-3 prostate
[7] = test system: SK-MEL-5 melanoma
[8] = test system: UACC-62 melanoma
[9] = test system: LOX IMVI melanoma
[10] = test system: SK-MEL-28 melanoma

Measured: growth

Nc1nc(Cn2c(-c3nonc3N)nc3ccccc32)nc(N2CCCCC2)n1
inactive: [1] 84.8% | [2] 105% | [3] 76.4% | [4] 87% | [5] 96.9% | [6] 78% | [7] 83.2% | [8] 84.3% | [9] 90% | [10] 95%

O=C(NCCCNS(=O)(=O)c1ccc(Cl)cc1)Nc1ccc(-n2cc(-c3ccncc3)c(-c3ccc(Cl)c(O)c3)n2)cc1
active: [2] 0.25% | [7] 2.07%
inactive: [1] 36.1% | [3] 61.7% | [4] 51.1% | [5] 37.6% | [6] 17.3% | [8] 42.8% | [9] 24.1% | [10] 40.7%

COc1cc(NC(=O)C2=C(N3CCOCC3)/C(=C/c3ccc(Cl)cc3)CC2)cc(OC)c1OC
inactive: [1] 73% | [2] 86% | [3] 90.5% | [4] 79.3% | [5] 91.2% | [6] 44.8% | [7] 66.3% | [8] 73.1% | [9] 89.4% | [10] 112%

O=C(CCCSc1nc(-c2ccccc2)cc(-c2ccc(Cl)cc2)n1)NO
active: [3] 5.53% | [7] -27.7% | [8] -15.3% | [9] -3.49%
inactive: [1] 18.5% | [2] 20.3% | [4] 20.1% | [5] 16.8% | [6] 20.6% | [10] 30.9%

COc1cc(/C=C2\CCCC3=C2NC(N)=NC3c2cc(OC)c(OC)c(OC)c2)cc(OC)c1OC (stereo not given)
inactive: [3] 45.7% | [4] 61.6% | [6] 25.9% | [10] 24.9%
active: [1] -4.55% | [2] -35.4% | [5] -85.2% | [7] -96.5% | [8] -41.1% | [9] -46.7%

COc1cc2cc(Oc3ccc(NC(=O)c4cc(C(F)(F)F)cc(C(F)(F)F)c4)cc3)c(C)nc2cc1OC
inactive: [1] 38.1% | [2] 49.8% | [3] 62.1% | [4] 49.9% | [5] 13.3% | [6] 17.5% | [7] 16.6% | [8] 33.2% | [9] 66% | [10] 84.9%

CC[C@H]1OC(=O)[C@H](C)[C@@H](O[C@H]2C[C@@](C)(OC)[C@@H](O)[C@H](C)O2)[C@H](C)[C@@H](O[C@@H]2O[C@H](C)C[C@H](N(C)C)[C@H]2O)[C@](C)(OC)C/C(C)=C2/O[C@@]1(C)C=C2C
inactive: [3] 49.1% | [4] 57.4% | [6] 53.3% | [7] 18.8%
active: [1] -33.5% | [2] -7.11% | [5] 2.36% | [8] -83.8% | [9] -85.1% | [10] -57.1%

COc1cc(NC(=O)Nc2cnc(Nc3ccc(N4CCOCC4)cc3)nc2Oc2cccc(OC)c2)cc(OC)c1
inactive: [1] 81.9% | [2] 37.2% | [4] 66.6% | [5] 22% | [6] 47.5% | [8] 22.8% | [9] 33.3% | [10] 32.2%
active: [3] 9.13% | [7] -19.9%

Nc1nccc(OCCO)n1
inactive: [1] 98.4% | [2] 88.3% | [3] 89.5% | [4] 101% | [5] 107% | [6] 103% | [7] 99.2% | [8] 106% | [9] 97.5% | [10] 112%

COc1ccc(-c2cc(-c3ccc(OC)c(OC)c3)nc(SCCCC(=O)NO)n2)cc1
active: [1] 2.78% | [2] 4.72% | [3] -19% | [5] -9.1% | [6] 1.17% | [7] -65.2% | [8] -55.2% | [9] -79%
inactive: [4] 11.2% | [10] 19.2%

C[N+]1(CCCCC[N+]2(C)CCCC2)CCCC1
inactive: [1] 103% | [2] 102% | [3] 110% | [4] 96.8% | [5] 108% | [6] 86.3% | [7] 103% | [8] 102% | [9] 105% | [10] 105%

COc1cc(C2CC(c3ccccc3)=NN2C(C)=O)cc(OC)c1OC (stereo not given)
active: [3] -17.1%
inactive: [1] 25.6% | [2] 11.4% | [4] 49% | [5] 27.7% | [6] 37.3% | [7] 35.3% | [8] 44.6% | [9] 41.7% | [10] 59.3%

CCOC(=O)c1cc(C(=O)c2ccc(OC)c(OC)c2)n2c1ccc1ccc3cccnc3c12
inactive: [1] 31.1% | [3] 18% | [4] 45.8% | [5] 24.8% | [6] 22.2% | [7] 17.4% | [8] 47.4% | [9] 31.6% | [10] 60.2%
active: [2] 6.74%

COc1ccc(-c2onc(N)c2-c2cc(OC)c3c(c2)OCO3)cc1
inactive: [1] 23.9% | [3] 17.7% | [4] 52.8% | [5] 18.6% | [6] 61.4% | [8] 42.7% | [9] 34.7% | [10] 47.4%
active: [2] 7% | [7] 1.27%

O=c1[nH]c(=O)n(C2C[C@H](O)[C@@H](CO)O2)cc1C(F)(F)F (stereo not given in full)
inactive: [1] 107% | [2] 103% | [3] 94.3% | [4] 119% | [5] 102% | [6] 91.9% | [7] 106% | [8] 108% | [9] 103% | [10] 120%

CC[C@@H](C(=O)[C@H](C)[C@H](O)[C@@H](C)[C@H]1O[C@H]([C@@H](CC)C(=O)N(CC)CC)CC[C@H]1C)C1O[C@]2(C=C[C@@H](O)[C@]3(CC[C@@](C)([C@H]4CC[C@](O)(CC)[C@H](C)O4)O3)O2)[C@H](C)C[C@@H]1C (stereo not given in full)
active: [1] 9.17% | [3] 6.47% | [6] 3.64% | [7] -74.7%
inactive: [2] 13.8% | [4] 12.8% | [5] 24.2% | [8] 14.3% | [9] 31% | [10] 27%

Nc1nc(-c2ccc(Cl)cc2)cc(-c2cc3ccccc3oc2=O)n1
inactive: [1] 102% | [2] 93.5% | [3] 68.4% | [4] 94% | [5] 99.4% | [6] 97.8% | [7] 91.2% | [8] 92.5% | [9] 92.8% | [10] 110%

COc1cc(C2CC(c3cc(Cl)c(C)cc3O)=NN2c2ccc(S(N)(=O)=O)cc2)cc(OC)c1OC (stereo not given)
inactive: [1] 16.7% | [3] 45.7% | [4] 48.7% | [5] 16.9% | [8] 16.3% | [9] 16.2% | [10] 31.7%
active: [2] 1.52% | [6] 0.104% | [7] -4.95%

COc1cccc(C2C(C#N)=C(N)Oc3cc(N)ccc32)c1 (stereo not given)
inactive: [1] 40.3% | [4] 44.6% | [6] 25.4% | [7] 21.5% | [8] 41.7% | [9] 43.6% | [10] 46.9%
active: [2] 2.39% | [3] 3.44% | [5] 4.8%

C=C1CCC2(C#N)[C@H]3[C@H](CC[C@@H]2C)[C@@H](C)C[C@@H](CC(C)(C)NC(=O)CN2CCC2=O)[C@H]13 (stereo not given in full)
inactive: [1] 47.3% | [2] 75.6% | [3] 57.4% | [4] 40.2% | [5] 33.6% | [6] 17.8% | [7] 27.4% | [8] 48.5% | [9] 54.2% | [10] 73.9%

c1ccc(CSc2ncccc2-c2nnc(SCCN3CCOCC3)o2)cc1
inactive: [1] 105% | [2] 111% | [3] 79.6% | [4] 115% | [5] 117% | [6] 111% | [7] 102% | [8] 113% | [9] 108% | [10] 107%

COc1ccc(-c2cc(-c3ccc(Cl)cc3)nc(SCCCCCCC(=O)NO)n2)cc1OC
inactive: [1] 30.5% | [2] 46.7% | [3] 34% | [4] 60.6% | [5] 59.8% | [6] 58.6% | [8] 28.1% | [10] 72.9%
active: [7] 1.04% | [9] 0.604%

C#CCOc1c(OC)cc(C(=O)/C(C)=C/c2cccc(N=[N+]=[N-])c2)cc1OC
active: [2] 2.11%
inactive: [1] 18.7% | [3] 15.1% | [4] 34.5% | [5] 18.7% | [6] 22.7% | [7] 35.2% | [8] 37.7% | [9] 30.4% | [10] 58.8%

CC1(C)N=C(N)N=C(N)N1c1cccc(C#N)c1
inactive: [1] 33% | [2] 35.9% | [3] 77.4% | [4] 66.8% | [5] 28.5% | [6] 43.1% | [7] 52.4% | [8] 54.1% | [9] 21% | [10] 95%

Cc1cc(=O)n2nnc3cc(Cl)c(Cl)cc3n12
inactive: [1] 103% | [2] 106% | [3] 95.6% | [4] 110% | [5] 94.8% | [6] 94.4% | [7] 110% | [8] 106% | [9] 87.3% | [10] 105%

COc1cc(C(=O)/C(C)=C/c2c[nH]c3ccccc23)cc(OC)c1OC
active: [1] 9.94% | [2] 5.62% | [7] -36.4%
inactive: [3] 36.3% | [4] 34% | [5] 18.1% | [6] 19.8% | [8] 40.2% | [9] 17.8% | [10] 66.2%

O=C1c2ccccc2C(=O)c2c1ccc(C(Br)Br)c2[N+](=O)[O-]
inactive: [1] 38.3% | [2] 46.1% | [3] 109% | [4] 60.9% | [6] 19.2% | [7] 60.8% | [8] 27.6% | [10] 102%
active: [5] 9.58% | [9] -65.3%

Reference: PubChem BioAssay (NCI)
